# In PubChem BioAssay AID1159524 (National Center for Advancing Translational Sciences (NCATS), 2015):
# The whole screen tested about 410,000 compounds, of which about 5,100 (1.2%) were called active. Roughly 8% stayed inconclusive and do not appear here. Calls follow the shape of the full dose curve; tested in HEK293T cells. The full list was thinned out, with actives kept by preference.
# Assay: High Throughput Screening for Foot and Mouth Disease Virus Antivirals; also: read-out not given here; nearly all actives have a fitted effect of over 45% in size
# Conditions: FMDV antiviral cell-based qHTS; series mostly up to 57.9 µM; activity change, negative = inhibition: at the top concentration
# % is scaled to controls: 0 for no effect and ±100 for the full control effect; potency is read from the fitted curve at half-maximal effect.
SMILES,"activity change, negative = inhibition",Potency
Cc1nc2cnc(N3CCNCC3)nc2n(CCc2ccccc2)c1=O,-8.91% (inactive),–
O=C(c1csnn1)N1CCC2(CC1)CN(c1ncccn1)C2,-1.68% (inactive),–
COc1ccc(-c2nn(C)c(=O)c3ccccc23)cc1CNC(=O)C1CCCCC1,-10.7% (inactive),–
COC(=O)CCNc1ccc2c(c1)OCCO2,–,11.2 µM (active)
Cc1ccc(CNC(=O)Cn2c(=O)ccc3cc(S(=O)(=O)N4CCCC4)ccc32)cc1,-21.1% (inactive),–
O=C(COC(=O)C1(c2ccc(F)cc2)CCCC1)N1CCNC1=O,-14.5% (inactive),–
Cc1cccc(CC(=O)Nc2cccc(-c3cn4cccnc4n3)c2)c1,18.4% (inactive),–
O=C(O)c1cc(S(=O)(=O)N(Cc2ccccc2)c2ccccc2)ccc1Cl,6.32% (inactive),–
Cc1ccc(Cl)c(OCC(=O)N(C)CC(=O)Nc2ccc(N3CCOCC3)cc2)c1,-9.29% (inactive),–
c1ccc(Nc2nc(N3CCOCC3)c3ccccc3n2)cc1,–,11.2 µM (active)
COc1cccc(N(CC(=O)NC2CCCC2)C(=O)CCCC(=O)Nc2ccccn2)c1,16.8% (inactive),–
Nc1ccc2c(c1)C(=Cc1cccnc1)c1ccccc1-2,9.55% (inactive),–
O=C(CCl)N(Cc1cccc([N+](=O)[O-])c1)c1cccc(Cl)c1,–,28.2 µM (active)
COc1ccc(CCNC(=O)C2CCCN2C(=O)Nc2ccccc2)cc1OC (stereo unspecified),-5.27% (inactive),–
COc1ccc(C(C(=O)NC2CCCCC2)N(C(=O)CCl)c2ccccc2Cl)cc1 (stereo unspecified),6.66% (inactive),–
O=C(C(=O)N1CCOc2ccc(CN3CCN(Cc4ccccn4)CC3)cc2C1)c1ccccc1,7.01% (inactive),–
Cc1cccn2c(=O)c(C(=O)NC(C)c3ccccc3)cnc12 (stereo unspecified),-0.0366% (inactive),–
C[C@@H]1CN(Cc2ccc3c(c2)CN(Cc2ccc(Oc4ncccn4)cc2)CCO3)C[C@H](C)O1,-3.92% (inactive),–
Nc1ccc([N+](=O)[O-])cc1,-19.3% (inactive),–
CCCc1nc(SCC(=O)Nc2ccccc2OC)c2c(=O)n(C)c(=O)n(C)c2n1,–,25.1 µM (active)
Cc1cc(Nc2cccc(C(F)(F)F)c2)nc2ccc(NC(=O)c3ccc(=O)[nH]c3)cc12,-8.82% (inactive),–
OC[C@@H]1CN(C2CCCC2)C[C@H](n2cnc3c(NC4CCC4)ncnc32)O1,-7.88% (inactive),–
COc1ccc(Cl)cc1-n1c(CCC(=O)O)ccc1-c1ccc(C)cc1,-13.1% (inactive),–
Cc1ccc(S(=O)(=O)N(C)CC(=O)NCCc2c[nH]c3ccccc23)cc1,–,15.8 µM (active)
Cc1ccc(NC(=O)CN2c3ccccc3S(=O)(=O)c3ccccc32)cc1F,-15.4% (inactive),–
CCn1cc(C(=O)NCc2ccccc2)c(=O)c2cc(S(=O)(=O)N3CCCCC3)ccc21,-15.6% (inactive),–

SMILES,"activity change, negative = inhibition",Potency
C[N+](C)(C)CCCCCNCC12CC3CC(CC(C3)C1)C2,-8.71% (inactive),–
COc1ccc(CCNC(=O)c2ccc3c(c2)sc2nc(-c4ccc(C)cc4)cn23)cc1OC,-8.99% (inactive),–
COC(=O)CC1C(C)(C)C(OC(C)=O)C2CC3=C4CC(=O)OC(c5ccoc5)[C@]4(C)CCC3[C@@]1(C)C2=O (stereo partly specified),-6.11% (inactive),–
O=C(NCC(c1ccc(Cl)cc1)N1CCOCC1)c1ccccc1F (stereo unspecified),-11% (inactive),–
O=C(CSc1nc2c(c(=O)[nH]1)CN(Cc1ccc3c(c1)OCO3)CC2)Nc1cc(F)ccc1F,6.05% (inactive),–
CCn1c(SCC(=O)Nc2nc(C)cs2)nnc1C(C)NC(=O)c1ccccc1 (stereo unspecified),-1.72% (inactive),–
COc1cccc(N2CCN(S(=O)(=O)c3ccc4c(c3)CCCN4C(C)=O)CC2)c1,-29.2% (inactive),–
COc1ccccc1CNc1nc(-c2c(C)noc2C)nc2ccccc12,-10.6% (inactive),–
FC(F)(F)c1ccccc1-c1nc(-n2ccnc2)c2ccccc2n1,-7.33% (inactive),–
O=C(Cc1ccccc1)Nc1sc2c(c1C(=O)Nc1ccc(Br)cc1)CCC2,-16.6% (inactive),–
CCNc1nc2[nH]c(=O)c3c(c2s1)OC(N)=C(C#N)C3c1cccs1 (stereo unspecified),38.9% (inactive),–
Cc1ccc(CS(=O)(=O)CCC(=O)NC2CC2)cc1,-10.8% (inactive),–
Cc1ccc(CC2(O)CCN(CCOc3ccc(O)cc3)CC2)cc1,-14.5% (inactive),–
Cc1ccc(OCCSc2nc(C)c(Cc3ccccc3)c(=O)[nH]2)cc1,-10.9% (inactive),–
Cc1ccc(-c2nn(CCC(=O)Nc3ccc(Cl)c(Cl)c3)c(=O)c3ccccc23)cc1,1.63% (inactive),–
CCc1nccn1S(=O)(=O)c1cc(Br)ccc1Br,-7.35% (inactive),–
COc1ccccc1CN(C)c1nnnn1-c1ccccc1,-2.75% (inactive),–
CN(c1ccccc1)S(=O)(=O)c1cc(C(=O)OCC(=O)N2CCN(C(=O)c3ccco3)CC2)ccc1Cl,–,25.1 µM (active)
CCCCc1nnc(NC(=O)CSc2nc(N)cc(=O)[nH]2)s1,6.16% (inactive),–
CCC1CN(CCNC(=O)c2cccnc2C)Cc2cc(OC)ccc2O1 (stereo unspecified),–,inactive
CCNc1ncc2ncc(=O)n(Cc3cccc(OC)c3)c2n1,-19.5% (inactive),–
O=P(O)(O)C(O)c1ccc2ccccc2c1 (stereo unspecified),1.06% (inactive),–
COC(=O)C(c1ccccc1)N1CCCCCC1 (stereo unspecified),-7.95% (inactive),–
CCS(=O)(=O)N1CCN(C(=O)c2cccs2)CC1,-16.9% (inactive),–
COc1ccccc1CNc1cc(-c2ccccc2CN(C)C)ncn1,-23.5% (inactive),–
Cn1c(SCc2ccc(F)cc2)nnc1-c1ccncc1,-6.09% (inactive),–

SMILES,"activity change, negative = inhibition",Potency
CC(=O)Nc1cc(C(=O)N2CCc3c(Cl)cccc3C2)cc2ncn(CCc3ccccn3)c12,-13.7% (inactive),–
CCCCC/C=C\C/C=C\C/C=C\CCCCCCC(=O)NCCO,-10.3% [at 6.7 µM] (inactive),–
CCC(=O)N1CCc2cc(CNS(=O)(=O)c3ccc(Br)s3)ccc21,3.48% (inactive),–
O=C(CN1Cc2ccccc2OC(c2ccccc2)C1)N1CCCCC1c1cccnc1 (stereo unspecified),1.09% (inactive),–
Fc1ccc2[nH]c3c(N4CCSCC4)ncnc3c2c1,–,3.16 µM (active)
CCOc1ccc(NC(=O)C2CCCN(C(=O)Nc3ccccc3)C2)cc1 (stereo unspecified),22.4% (inactive),–
Cc1ccc(NC(=O)Nc2sc3nc4n(c(=O)c3c2C)CCC(C)CC4)c(Cl)c1 (stereo unspecified),-23.1% (inactive),–
CCc1nc2c(OCc3cccc(OC)c3)cccn2c1N(C)C(=O)C(C)C,-16.8% (inactive),–
O=C(Nc1ccc2nc(SCCOc3ccccc3Cl)sc2c1)c1ccco1,-20.6% (inactive),–
COc1ccc(-c2csc3nc(-c4ccccc4F)oc(=O)c23)cc1OC,–,20 µM (active)
CC(C)C1=CC2=CC[C@H]3[C@](C)(C(=O)O)CCC[C@]3(C)C2CC1 (stereo partly specified),-0.372% (inactive),–
O=C(COc1nc2ccccc2nc1N1CCOCC1)NCC(F)(F)F,-17.8% (inactive),–
COCc1c(C(=O)NC2CCCCC2)cnn1-c1nccc(-c2ccccc2OC)n1,-1.95% (inactive),–
CCCCN1C(=O)c2ccc(C(=O)Nc3ccc(S(=O)(=O)N(C)C)cc3)cc2C1=O,–,20 µM (active)
Cn1cccc1C(=O)N1CCC2(CC1)CN(c1cccc(-c3ccccc3)c1)C2,-26.7% (inactive),–
COc1ccc(F)c(CN2CCC3(CCC(CNC(=O)c4ccn(C)n4)O3)CC2)c1 (stereo unspecified),-12.4% (inactive),–
CCOC(=O)N1CCN(C(=O)C2CCN(c3ncnc4c3sc3cccc(F)c34)CC2)CC1,–,14.1 µM (active)
Cc1cc(C(=O)NCC2Cc3cccc(-c4cncnc4)c3O2)c(C)o1 (stereo unspecified),-7.51% (inactive),–
COc1cc(SC)ccc1C(=O)Nc1nc(C)cs1,–,3.16 µM (active)
CCN1CCN(c2ncc3c(n2)CC(c2ccccc2O)CC3=O)CC1 (stereo unspecified),-14.9% (inactive),–
COc1ccc(C2Sc3ccccc3NC3=C2C(=O)c2ccccc23)c(OC)c1OC (stereo unspecified),8.34% (inactive),–
COc1ccc(-c2ccc(Nc3ccc(S(=O)(=O)N4CCCC4)cc3)nn2)cc1OC,–,14.1 µM (active)
CN(C)C(=O)[C@@H]1C[C@@H](Sc2nc3ccccc3[nH]2)CN1Cc1ccc(Cl)cc1,39.8% (inactive),–
CN(c1ccc2nc3ccccc3c(=O)n2n1)C1CCCCC1,–,20 µM (active)
CCCCN(CC(=O)NC(C)(C)C)C(=O)C(=O)Nc1ccc2c(c1)OCCO2,30.3% (inactive),–
O=C(/C=C/c1cnc2ccccc2n1)NC1CCCCCC1,36.2% (inactive),–

SMILES,"activity change, negative = inhibition",Potency
Cc1cc(C)c2oc(C(=O)Nc3ccc(S(=O)(=O)N4CCCCCC4)cc3)cc(=O)c2c1,-5.36% (inactive),–
O=C(Cn1nnc(-c2ccccc2)n1)NC(=O)NC1CCCC1,-9.99% (inactive),–
CC1C(C)N(C(=O)CCl)c2ccccc2N1C(=O)CCl (stereo unspecified),–,3.55 µM (active)
Cc1[nH]c2ccccc2c1/C=C(/C#N)C(=O)NC(C)C,-22.7% (inactive),–
Cc1ccc(CSc2nc3ccsc3c(=O)n2CCC(C)C)cc1,-28.8% (inactive),–
CCc1nccn1S(=O)(=O)c1cccc([N+](=O)[O-])c1,-18.2% (inactive),–
CCC(C(=O)Nc1cccc(-c2nc3cccnc3s2)c1C)c1ccccc1 (stereo unspecified),-3.42% (inactive),–
COCCNc1cc(-c2c(C)noc2C)ncn1,-19.3% (inactive),–
CC(=CCOc1ccc2ccc(=O)oc2c1)C1=CC(=O)C(C)(C)O1,–,28.2 µM (active)
COc1cccc(CNC(=O)Cn2c(=O)c3cccn3c3ccc(F)cc32)c1OC,-21.5% (inactive),–
Cc1noc(C)c1-c1nccc(N2CCOCC2)n1,-12.1% (inactive),–
Cc1ccc(-n2c(SCC(=O)c3ccccc3)nc3c([nH]c4ccccc43)c2=O)cc1,4.48% (inactive),–
COc1ccc(NC(=O)Nc2cccc(-c3noc(C)n3)c2)cc1,1.15% (inactive),–
Cc1sc2ncnc(N3CCC(C(=O)NNC(=O)c4ccc(F)cc4)CC3)c2c1C,–,20 µM (active)
COc1ccccc1Cc1c(-c2ccc(Cl)cc2)nc2c3ccccc3ccn12,-6.93% (inactive),–
Cn1cc(-c2nc3cnc(N4CCNCC4)nc3n(CCC#N)c2=O)c2ccccc21,-2.62% (inactive),–
COc1cccc(CNC(=O)c2ccc3c(Cl)c4c(nc3c2)CCCC4)c1,12.9% (inactive),–
CCc1ccccc1N1C(=O)CN(S(=O)(=O)CC)CC1(C)C(=O)NC1CCCCC1 (stereo unspecified),0% (inactive),–
CCOC(=O)[C@]12Cc3ccccc3[C@H]1N(C1CCCCC1)C(=O)c1cc(OC)ccc12,–,10 µM (active)
CCN1CCN(C(c2ccc(C)cc2)c2c(O)cc(C)n(Cc3ccco3)c2=O)CC1 (stereo unspecified),-29.2% (inactive),–
N#Cc1nc(-c2ccc(OCc3ccccc3)cc2)oc1NCCCN1CCOCC1,–,39.8 µM (active)
CC1(C)CC(N2CCN(C(c3ccccc3)c3ccccc3)CC2)=CC(=[N+]2CCCCC2)C1,–,2.82 µM (active)
CCNc1ccc(C(=O)OCC(=O)N2c3ccccc3NC(=O)C2(C)C)cc1[N+](=O)[O-],–,20 µM (active)
